From PubChem BioAssay
Active and inactive are the calls of the source. No stated cut-off is given here; in the data, active means nuclear beta-catenin stimulation mostly above about 4.2% (no sharp cut-off); inactive means mostly below about 10%.

assay: Wnt pathway potentiators raising nuclear beta-catenin – imaging, WNT3A-conditioned medium, mouse C2C12, NPC library, primary screen (AID 1117326); conditions: at 10 µM, active compounds read high; further: reference of the scale not given here

Nuclear beta-catenin stimulation, active:
Oc1c(Cl)cc(Cl)cc1Sc1cc(Cl)cc(Cl)c1O 41.4%, COc1ccc2cc1Oc1ccc(cc1)C[C@H]1c3c(cc4c(c3Oc3cc5c(cc3OC)CCN(C)[C@@H]5C2)OCO4)CCN1C 64.7%

Nuclear beta-catenin stimulation, inactive:
O=C(O)c1cc(O)c(O)c(O)c1 1%, Cc1c(C(N)=O)cc([N+](=O)[O-])cc1[N+](=O)[O-] -0.3%, Nc1ccc(S(=O)(=O)Nc2ccc(Cl)nn2)cc1 3.3%, CCCc1cc(C(N)=S)ccn1 0.2%, CCCCC(CC)CN1CN(CC(CC)CCCC)CC(C)(N)C1 (stereo not drawn) -4.8%, C[N+]12CCC(CC1)C(OC(=O)C(O)(c1ccccc1)c1ccccc1)C2 (stereo not drawn) 1.4%, C=CCSCC1Nc2cc(Cl)c(S(N)(=O)=O)cc2S(=O)(=O)N1 (stereo not drawn) 0.3%, CCOc1ccc(Cc2nccc3cc(OCC)c(OCC)cc23)cc1OCC 1.8%, O=C1C(O)=C(O)C(=O)C(O)=C1O -1.5%, Oc1ccc(Cl)c2cccnc12 26.2%, COc1ccc(C2C(=O)c3ccccc3C2=O)cc1 1.8%, C[C@@](Cc1ccc(O)c(O)c1)(NN)C(=O)O -1.9%, O=C(O)c1ccccc1OP(=O)(O)O 0.8%, Nc1ccc(N=Nc2ccccc2)c(N)n1 5.9%, C=CCc1ccc(O)c(OC)c1 1.1%, COc1ccc(-c2cc(C(F)F)nn2-c2ccc(S(N)(=O)=O)cc2)cc1F 4%, Cc1c(NC(=O)c2cccnc2)c(=O)n(-c2ccccc2)n1C -1.7%, CN1CCCN=C1COC(=O)C(O)(c1ccccc1)C1CCCCC1 (stereo not drawn) 3%, O=C(OCC(O)CO)c1ccccc1Nc1ccnc2cc(Cl)ccc12 (stereo not drawn) 3.1%, Cc1cc(=O)[nH]c(=S)[nH]1 -1.2%, COc1cccc(OC)c1C(=O)N[C@@H]1C(=O)N2[C@@H]1SC(C)(C)[C@@H]2C(=O)O -0.9%, O=C1c2cccc(O)c2C(=O)c2c(O)cccc21 -0.6%, CC(=O)N(O)CCCCCNC(=O)CCC(=O)N(O)CCCCCNC(=O)CCC(=O)N(O)CCCCCN -0.3%, CC1(C)O[C@@H]2C[C@H]3[C@@H]4C[C@H](F)C5=CC(=O)CC[C@]5(C)[C@H]4[C@@H](O)C[C@]3(C)[C@]2(C(=O)CO)O1 -1.9%, COc1cc(NS(=O)(=O)c2ccc(N)cc2)ncn1 3%, Cc1onc(-c2ccccc2)c1C(=O)N[C@@H]1C(=O)N2[C@@H]1SC(C)(C)[C@@H]2C(=O)O -2.3%, CCCCOc1ccc(CC(=O)NO)cc1 0%, CCC(=O)O[C@H]1[C@H](O[C@@H]2[C@@H](C)[C@H](O[C@H]3C[C@@](C)(OC)[C@@H](O)[C@H](C)O3)[C@@H](C)C(=O)O[C@H](CC)[C@@](C)(O)[C@H](O)[C@@H](C)C(=O)[C@H](C)C[C@@]2(C)O)O[C@H](C)C[C@@H]1N(C)C 0.6%, CC(=O)Nc1ccc(OCC(O)CNC(C)C)cc1 (stereo not drawn) 0.5%, Cc1c(N(C)CS(=O)(=O)O)c(=O)n(-c2ccccc2)n1C -0.4%, CC(=O)Nc1ccccc1 5.2%, O=C(CCCCC(=O)Nc1c(I)cc(I)c(C(=O)O)c1I)Nc1c(I)cc(I)c(C(=O)O)c1I 1.1%, O=C(O)c1ccccc1C(=O)Nc1ccc(S(=O)(=O)Nc2nccs2)cc1 0.8%, Cc1c(NC(C)C)c(=O)n(-c2ccccc2)n1C 3.6%, CC[C@]12CCCN3CCc4c(n(c5ccccc45)[C@@](O)(C(=O)OC)C1)[C@@H]32 -2.1%, Cc1cc(C)cc(OCC2CNC(=O)O2)c1 (stereo not drawn) -0.1%
